NADH coupling: inhibition of NAD/NADH coupling enzymes, library profiling; AID 774; hit rate 0.02% among 65,000; coupled PK/LDH NADH assays, four targets; IC50, µM (doses to about 10 µM);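 active = single-dose screening hits from any of four coupled enzyme assays that gave an IC50 when retested across doses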;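 also: the DPM-DC format reads NADH fluorescence rather than 340 nm absorbance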
Abs 340nm: compound absorbs light at 340 nm; compound absorbance at 340 nm, fold over control; fold change at 10 µM; 65,000 tested, under 10 active;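 active = at 10 µM dose, initial 340 nm absorbance at least 2 fold that of control wells; inactive = change under 2 fold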;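 also: initial absorbance extrapolated from kinetic A340 decline of NADH oxidation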
Spn MK inh: inhibitors of Streptococcus pneumoniae mevalonate kinase. inhibition, % at 10 µM. purified MK, PK/LDH-coupled NADH absorbance 340 nm. hit rate 0.48% among 65,000;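 active = ranked among the strongest by inhibition in the single 10 µM screen, a fixed top-ranked set picked for dose follow-up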
Spn DPM-DC inh: S. pneumoniae DPM-DC inhibition; purified DPM-DC, PK/LDH coupled NADH fluorescence; calls only at 10 µM; hit rate 0.49% among 65,000; AID 556;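 active = the 320 compounds with the highest percent inhibition in the single-dose primary screen, excluding strongly autofluorescent ones, cut at about 32% in these data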;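 also: kinetic rate of NADH fluorescence loss reporting ADP formed by the decarboxylase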
Autofluor 339: intrinsic fluorescence of library compounds, ex339/em460 – biochemical, MLSMR library, data from DPM-DC assay, artefact control, profiling panel; compound autofluorescence, ex339/em460 nm, NADH buffer; active compounds read high; 1 = no-compound wells, NADH background; fluorescence fold increase at 10 µM; hit rate 5.5% among 65,000; AID 709;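 active = at 10 µM, mean starting fluorescence two-fold or more over control wells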;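 also: signal is the first read of a kinetic run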
PMK inhibit: S. pneumoniae PMK inhibition; AID 539; hit rate 0.49% among 65,000; purified PMK, PK/LDH-coupled NADH absorbance 340 nm; inhibition, % at 10 µM;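 active = top-ranked compounds by inhibition in the single 10 µM screen, taking a fixed number of the strongest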
A number is an active result; - = inactive; . = no result given; + = active, no number. Only some compounds are listed: those with a hit (about 6.5% of all), similar ones and a draw of the others.

SMILES	NADH coupling	Abs 340nm	Spn MK inh	Spn DPM-DC inh	Autofluor 339	PMK inhibit
CCOc1ccc(OCC)c(NC(=O)CN2CCN(c3cccc(C)c3C)CC2)c1	-	-	62	-	-	-
Cc1ccc2cc(COC(=O)c3ccncc3)c(=O)[nH]c2c1	-	-	-	-	-	-
COc1cc(OC)cc(C(=O)Nc2ccc(-c3nc4ccccc4o3)cc2)c1	-	-	-	.	2.17	-
Cc1oc2c(CN3CCCC3)c(O)ccc2c(=O)c1Oc1ccccc1Br	-	-	-	.	3.9	-
CCC(=O)Nc1c(C(=O)Nc2cccc(OC)c2)oc2ccccc12	-	-	-	-	-	-
C=CCn1c(=O)c(C(=O)Nc2nnc(C)s2)c(O)c2ccccc21	-	-	-	-	-	-
CCOc1cc(S(=O)(=O)NCC2OCCc3ccccc32)c(OCC)cc1-n1cnnn1 (stereo not given)	-	-	-	.	3.9	-
Cc1csc(=N)n1CC(=O)N1CCc2ccccc21	-	-	-	-	-	-
O=C(COc1ccc2c(c1)CCC2)N1CCc2ccccc21	-	-	-	-	-	-
O=C(CSc1nc2nc(-c3cccs3)cc(C(F)(F)F)c2c(=O)[nH]1)NCc1ccco1	-	-	-	.	4.9	-
CCOC(=O)N1CCN(S(=O)(=O)c2ccc(C(=O)Nc3nc4ccc(F)cc4s3)cc2)CC1	-	-	-	.	4.62	-
O=C(NCc1cccs1)c1cc2ccccc2o1	-	-	-	-	-	-
CCN1CCN(C(=O)Nc2cccc3ccccc23)CC1	-	-	-	-	-	-
Nc1ccccc1-c1nc2ccccc2[nH]1	-	-	-	.	3.8	-
O=C(CN1C(=O)c2ccccc2C1=O)Nc1ccc(-c2nc3ccccc3o2)cc1	-	-	-	-	-	-
O=C(Nc1ccc(-c2nc3ccccc3o2)cc1)c1ccc2c(c1)OCO2	-	-	-	.	3.6	-
CCCN1CCN(CCCNC(=O)Cn2nc(-c3ccccc3)ccc2=O)CC1	-	-	-	-	-	27
CCOC(=O)c1[nH]c2cc3c(cc2c1NC(=O)CN1CCC2(CC1)OCCO2)OCO3	-	-	-	.	2.3	-
N=c1c(C(=O)NC2CCCCC2)cc2c(=O)n3ccccc3nc2n1CCN1CCOCC1	-	-	-	.	3.9	-
COC(=O)CC1C(=O)NCCN1C(=O)Nc1ccccc1 (stereo not given)	-	-	-	-	-	-
Nc1c(C(=O)OCC2CCCO2)c2nc3ccccc3nc2n1C1CCCCC1 (stereo not given)	-	-	-	.	2.1	-
COc1ccc(NC(=O)c2nc[nH]c2C(=O)Nc2ccccc2C)cc1	-	-	-	-	3.2	-
COc1cc(OC)cc(C(=O)N2CCN(Cc3ccccc3C(F)(F)F)CC2)c1	-	-	50	-	-	-
CC(C)NCC(O)Cn1c2c(c3ccccc31)CCc1c-2cnn1-c1ccccc1 (stereo not given)	-	-	-	.	3.9	-
CCSc1cnc(-c2ccccc2)n1CC	-	-	-	-	-	-
SMILES	NADH coupling	Abs 340nm	Spn MK inh	Spn DPM-DC inh	Autofluor 339	PMK inhibit
CSCC[C@H](NC(=O)OC(C)(C)C)c1nnc(SCC=C(C)C)o1	-	-	-	-	-	-
c1ccc(-c2nc3cc(Oc4ccc5oc(-c6ccccn6)nc5c4)ccc3o2)nc1	-	-	-	-	-	-
O=C(COc1ccccc1)NCc1nnc(SCC(=O)Nc2nccs2)n1-c1ccccc1	-	-	-	-	-	-
CCC(=O)Nc1c(C#N)c2nc3ccccc3nc2n1C1CCCCC1	-	-	.	.	2.3	-
CC(C)(C)NC(=O)Nc1ccc2nccnc2c1	-	-	-	.	2.2	-
CC1(C)CC(=O)C(C(C2=C(O)CC(C)(C)CC2=O)c2cccc(O)c2)C(=O)C1 (stereo not given)	-	-	-	-	-	29
CCOc1ccccc1NC(=O)c1nc[nH]c1C(=O)Nc1ccccc1OCC	-	-	-	.	5.2	-
COc1cc(OC)c2c(C)cc(=O)oc2c1	-	-	-	.	3.8	-
CCOc1ccccc1Oc1c(C)oc2c(CN3CCN(CCO)CC3)c(O)ccc2c1=O	-	-	-	.	3.9	-
COc1ccc(-n2c(O)c(/C=N/n3cnnc3)c3ccccc3c2=O)cc1	-	-	-	.	2.1	-
Cc1ccc(N2CCn3c2nc2c3c(=O)n(CCc3ccccc3)c(=O)n2C)cc1	-	-	-	-	2.4	-
CC1(C)CC(=O)c2cc(OCC(=O)NCCN3CCCc4ccccc43)ccc2O1	-	-	-	.	5.04	-
CCOC(=O)c1ccccc1NCN1C(=O)CSC1=O	-	-	-	.	2.2	29
CCOc1ccc2oc(-c3ccccc3)c(C(=O)O)c2c1	-	-	-	.	3.9	-
COC(=O)c1ccc(-c2nc3ccc(C)cc3o2)cc1	-	-	-	.	3.8	-
Cn1nc(-c2ccc(Cl)cc2)c2cc(C(=O)N3CCN(C(=O)c4ccco4)CC3)sc21	-	-	-	-	-	-
COc1ccc(Cc2noc(-c3ccc(C)cc3)n2)cc1	-	-	-	-	-	-
CCC(C)NC(=O)CSC1=Nc2ccccc2C2=NC(CC(=O)NCc3ccccc3)C(=O)N12 (stereo not given)	-	-	-	-	2.1	-
N#Cc1cn(-c2ccccc2)nc1-c1cc2ccccc2oc1=O	-	-	-	.	2.4	-
Cc1n[nH]c(C)c1-c1nc2ccccc2[nH]1	-	-	-	-	-	-
O=C1CCN2C=Nc3cccc4ccc1c2c34	-	-	-	.	3.2	-
CCCCOn1c(C)c(C(=O)OCC)c2c3nonc3ccc21	-	-	-	-	2.57	-
Oc1cnc2ccccc2c1CN1CCOCC1	-	-	-	-	-	-
CCOc1ccc(OCC)c(NC(=O)CN2CCN(C(=O)c3ccco3)CC2)c1	-	-	-	-	-	-
COC(=O)C1=C(C)NC(C)=C(C(=O)OC)C1c1cc2ccc(C)cc2[nH]c1=O	-	-	-	-	2.25	-
SMILES	NADH coupling	Abs 340nm	Spn MK inh	Spn DPM-DC inh	Autofluor 339	PMK inhibit
CCOC(=O)N1CCN(C(=O)c2cn(CC(C)C)c(=O)c3c2c2ccccc2n3C)CC1	-	-	-	.	4.2	-
Cc1nnc(SCC(=O)Nc2nsc(-c3ccccc3)n2)s1	-	-	-	-	-	38
CCC(=O)N1CCN(c2nc(-c3ccccc3)c3c(c2C#N)CCCC3)CC1	-	-	-	.	2.1	-
c1ccc(N2CCN(c3cnccn3)CC2)nc1	-	-	-	+	-	-
CC(Sc1ccc2nnc(-c3ccc(F)cc3)n2n1)C(=O)O (stereo not given)	-	-	-	-	-	-
Cc1ccc(Cl)cc1N1CCN(S(=O)(=O)c2ccc3c(c2)oc(=O)n3C)CC1	-	-	-	-	-	-
COC(=O)CSc1nc2cc(C)cc(C)c2cc1C#N	-	-	-	-	-	-

Bioassay records from PubChem.
